Results: the supplement of paper PMC3334620
The full ranking holds about 33,000 sequences; the median of “E-score (-0.5 to 0.5)” is about -0.016, and the highest 2% start at about 0.32. Shown is part of a subset that was picked to be rich in the highest values.

Target: T1, Stp1 (UniProt B3LFK1)
T1 sequence: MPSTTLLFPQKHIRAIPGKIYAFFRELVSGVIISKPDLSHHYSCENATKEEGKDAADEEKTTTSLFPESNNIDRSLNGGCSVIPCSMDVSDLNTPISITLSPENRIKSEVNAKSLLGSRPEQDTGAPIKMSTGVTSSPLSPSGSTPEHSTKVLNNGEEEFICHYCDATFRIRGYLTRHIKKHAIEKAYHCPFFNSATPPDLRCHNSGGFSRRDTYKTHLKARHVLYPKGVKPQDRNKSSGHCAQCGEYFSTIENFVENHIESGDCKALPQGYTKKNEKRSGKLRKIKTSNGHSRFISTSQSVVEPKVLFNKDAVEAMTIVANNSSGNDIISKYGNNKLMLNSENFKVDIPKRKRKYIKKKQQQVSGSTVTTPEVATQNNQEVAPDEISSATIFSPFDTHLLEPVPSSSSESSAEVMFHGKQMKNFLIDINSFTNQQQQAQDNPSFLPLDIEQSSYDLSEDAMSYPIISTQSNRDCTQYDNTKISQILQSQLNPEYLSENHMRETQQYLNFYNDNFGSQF
Assay: PBM E-score (8-mer binding enrichment) (E-score (-0.5 to 0.5)); higher = stronger / more preferred TF binding
Conditions: protein concentration: 200 nM; construct: GST-full length
In short: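 Using PURExpress in vitro transcription/translation, GST-tagged yeast transcription factors were made in full-length or DNA-binding-domain form. These were applied at about 100-200 nM to double-stranded universal all-10-mer Agilent arrays, and bound protein was detected with fluorescent anti-GST. Scans were normalised with masliner before the Universal PBM Analysis Suite assigned E-scores to ungapped eight-base words pooled with their reverse complements.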

Row | Sequence | PBM E-score
1 | TGAGGCAA | 0.234
2 | CCCGCTCC | -0.241
3 | AGCGCCAA | -0.059
4 | CCCGTCTA | -0.0264
5 | GCCGTAAA | 0.369
6 | AGCGCGAC | -0.149
7 | CAGAGCCA | -0.148
8 | ACCGCGCG | 0.209
9 | CCTACGGC | 0.39
10 | CACAGTAA | 0.209
11 | CCCTGTCG | 0.0867
12 | AGTATTGA | 0.0696
13 | GGTGGCTA | 0.0168
14 | GGAAGGAA | -0.0797
15 | GGAGTCAC | -0.236
16 | AAAACGGT | -0.0136
17 | CCCGTTGA | -0.0684
18 | ATCGCGCC | 0.394
19 | ACTTCTGC | 0.0768
20 | CGGCACCC | 0.338
21 | AGGCATTC | 0.106
22 | ATAAAGGG | 0.0416
23 | GCTCAGCC | -0.123
24 | CGTGCCGA | 0.352
25 | CTACCTCA | -0.152

Row | Sequence | PBM E-score
26 | GAACTGAC | 0.0623
27 | CCTGCGCC | 0.295
28 | TACTGTAA | 0.021
29 | GCGCCTGA | 0.16
30 | GCCGCCGA | 0.316
31 | AGCGCCCA | -0.225
32 | GCCGCTCC | 0.398
33 | AGTGCCCA | 0.0772
34 | CTTGCGCA | 0.223
35 | AGACATTC | -0.19
36 | CCTAAGCC | -0.355
37 | TAAGATGA | 0.0182
38 | TCGGCGAA | -0.0263
39 | AAATAAAC | 0.218
40 | TATATATA | 0.345
41 | GGCCGCAC | 0.289
42 | GGCGGGCA | 0.0418
43 | CGCGGAGA | 0.109
44 | AACCGTGG | -0.00732
45 | CTCGTGCC | 0.294
46 | AAGAGTAC | -0.0411
47 | AGGACGGA | -0.161
48 | CCGGCGAA | 0.088
49 | AAACGGTG | 0.1
50 | CTGCGGCC | 0.214

Row | Sequence | PBM E-score
51 | GGGGCAAA | 0.0199
52 | TGAGCGAA | 0.0336
53 | ACGCGCCG | 0.412
54 | ACTGGCTC | -0.267
55 | GTGGCACA | 0.125
56 | GCAGCGGC | 0.32
57 | CCACACGG | 0.385
58 | CCCGCACG | 0.222
59 | CTAAGGGC | -0.224
60 | CCCTGCCG | 0.161
61 | AGCCGCGC | 0.424
62 | GCGTGCCA | 0.206
63 | ACGCCGAA | 0.21
64 | ATATATAG | 0.318
65 | CGGCCGTC | 0.16
66 | CAATCCAA | 0.0601
67 | AAGGCAGA | -0.164
68 | AAGACGGA | -0.0847
69 | CGGGCGCC | 0.269
70 | CCAACCTA | -0.175
71 | TGCCGCCA | 0.229
72 | CTTCCGTA | 0.163
73 | AGGCTAAG | -0.0187
74 | AGTAAGGC | 0.163
75 | CCGCACGG | 0.448

Row | Sequence | PBM E-score
76 | AGTTTGGA | 0.0815
77 | CCCGCGGA | 0.0756
78 | TCACGGAA | 0.173
79 | CGAGCCGA | 0.124
80 | CCGTGCGA | 0.415
81 | CAATACGC | 0.175
82 | AACGCCTC | 0.225
83 | AACGCGCG | 0.232
84 | AGTAGCTA | -0.16
85 | ATGGGTCA | -0.255
86 | AAGCGGGT | -0.0561
87 | GCGGCGTA | 0.433
88 | ATAGTTCG | 0.0223
89 | CCCGTGAG | -0.0263
90 | GATCTTCA | -0.025
91 | ATGCCGCC | 0.386
92 | AACGGCTT | 0.366
93 | CAAGAGCC | 0.21
94 | ACGGTTAA | 0.0599
95 | AAGGCGTA | 0.234
96 | CCCTTCTC | -0.259
97 | TCCTTGCA | -0.0871
98 | AGGGCGTG | -0.0356
99 | CCAGGTGC | -0.187
100 | ACACACGA | 0.135

Row | Sequence | PBM E-score
101 | GGCAAAAC | 0.254
102 | GGGCACGA | 0.133
103 | AATGCCGG | 0.137
104 | GGCCGTTA | 0.1
105 | ACGTGGCA | 0.152
106 | ACATACGG | 0.261
107 | AGGGCGTC | 0.131
108 | CCAACGGC | 0.316
109 | ACTGGCAT | -0.0932
110 | AAATTAAG | -0.00684
111 | ACGAGGAT | -0.102
112 | ACATGTAT | 0.0569
113 | AAGGCGCA | 0.316
114 | AACCAGTT | 0.143
115 | AGCCGTGG | 0.334
116 | ACGCCTCC | -0.102
117 | AACGAGTT | -0.18
118 | ATGTGCCA | 0.137
119 | ACCGCATA | 0.0344
120 | AAGCGGTC | -0.149
121 | ATCGGCGA | 0.0557
